Screening results: PubChem, National Center for Advancing Translational Sciences (NCATS)
Nrf2 block = Nrf2 qHTS screen for inhibitors. A549 ARE-Fluc reporter, luciferase luminescence, 18-24 h. Potency, µM (top dose mostly 46 µM), for inactives: at the top dose activity change, negative = inhibition, usual class: inhibitors. 360,000 tested, 2.1% active. AID 504444, 2011; also: % is scaled to controls: 0 for no effect and ±100 for the full control effect; nearly all actives have a fitted effect of over 60% in size
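Nrf2 function is reported as luminescence of an ARE-controlled luciferase in A549 cells. Compounds were tested at several concentrations, and a CellTiter-Fluor read on the same wells flagged cytotoxicity.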
A549 tox = Nrf2 qHTS screen for inhibitors: counterscreen for cytotoxicity; A549 ARE-Fluc cells, CellTiter-Fluor viability, 18-24 h; Potency, µM (top dose mostly 46 µM), inactives show at the top dose activity change, negative = cytotoxicity, usual class: inhibitors; 390,000 tested, 0.16% active; AID 504648, 2011; also: % is scaled to controls: 0 for no effect and ±100 for the full control effect
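A549 ARE_Fluc cells in 5% FBS OPTI-MEM were exposed to compounds in concentration-response for 18-24 h at 37 deg C. Viability was read by CellTiter-Fluor fluorescence (Ex 405/Em 525) after 30 min, before the luciferase read.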
Nrf2 ARE act = qHTS of Nrf2 Activators; AREc32 ARE-luciferase reporter (MCF7-derived line), luminescence, 24 h; Potency, µM (titrated, usually from 46.1 µM), for inactives: at the top dose activation, actives largely listed as activators; 410,000 tested, 0.31% active; also: % of control where 0% means no effect; nearly all actives have a fitted effect of over 65% in size
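Reporter line AREc32 (ARE-Fluc), seeded overnight in OPTI-MEM with 5% FBS; compound pin-transferred, 24 hr at 37 deg C, 5% CO2; luminescent read-out.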
TGFb SMAD3 inh = qHTS for Inhibitors of TGF-b. HepG2 CAGA-GFP TGF-b/SMAD3 reporter, GFP fluorescence, 18 h; TGF-beta stimulated, 500 pg/mL final. Potency, µM (doses to about 46.1 µM), without a hit: top-dose activity, negative = inhibition, actives largely listed as inhibitors. 410,000 tested, 1.2% active. AID 588855, 2011; also: % is scaled to controls: 0 for no effect and ±100 for the full control effect; nearly all actives have a fitted effect of over 65% in size
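HEPG2 CAGA-GFP cells (1000/well, DMEM with 1% FBS) were pre-incubated 2 h at 37 degrees C, given compound by pin tool, then stimulated with TGF-beta at 500 pg/mL final for 18 h before per-cell GFP fluorescence imaging.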
HepG2 tox-1 = qHTS for Inhibitors of TGF-b: Cytotox Counterscreen | HepG2 CAGA-GFP viability, ATP luminescence, 18 h | Potency, µM (doses to about 46.1 µM), inactives show top-dose activity change, negative = cytotoxicity, most hits filed as cytotoxic | 410,000 tested, 0.76% active | AID 588856, 2011
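CellTiter-Glo luminescence gave cytotoxicity after 18 hours at 37 degrees C. The cells were HepG2 CAGA-GFP in 1% FBS DMEM, stimulated with 500 pg/mL TGF-beta after compound addition. %Activity was normalised to no-cell wells (complete cell-killing) and DMSO (no toxicity), and curves were fitted and classified.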
TGFb confirm = qHTS for Inhibitors of TGF-b: Confirmation of Cherry Picks; shares compounds with TGFb SMAD3 inh; HepG2 CAGA-GFP TGF-b reporter, GFP fluorescence, 18 h; cells stimulated with TGF-beta, 500 pg/mL; Potency, µM (top dose mostly 46.1 µM), for inactives: top-dose activity, negative = inhibition, usual class: inhibitors; 1,600 tested, 63% active; AID 720534, 2013; also: % is scaled to controls: 0 for no effect and ±100 for the full control effect; nearly all actives have a fitted effect of over 65% in size
HepG2 tox-2 = qHTS for Inhibitors of TGF-b: Cytotox Counterscreen for Cherry Picks | 1,600 tested, 27% active | AID 720535, 2013 | Potency, µM (top dose mostly 46.1 µM), for the others: at the highest dose activity, negative = cytotoxicity, actives largely listed as inhibitors | shares compounds with TGFb SMAD3 inh | HepG2 CAGA-GFP viability, ATP luminescence, 18 h; cells stimulated with TGF-beta, 500 pg/mL; also: % is scaled to controls: 0 for no effect and ±100 for the full control effect; nearly all actives have a fitted effect of over 70% in size
TGFb CCL64 inh = qHTS for Inhibitors of TGF-b: CCL64 Cells Orthogonal Assay for Cherry Picks | shares compounds with TGFb SMAD3 inh | CCL64 CAGA-GFP reporter, TGF-b stimulated, GFP fluorescence, 18 h | Potency, µM (titrated, usually from 46.1 µM), inactives show at the highest dose activity, negative = inhibition, hits mostly inhibitors | 1,600 tested, 41% active | AID 720536, 2013; also: nearly all actives have a fitted effect of over 65% in size
TGFb COP inh = qHTS for Inhibitors of TGF-b: Hit Validation in HepG2 Cells using COP promoter. shares compounds with TGFb SMAD3 inh. HepG2 COP-GFP TGF-b reporter, GFP fluorescence, 18 h; cells stimulated by added recombinant TGF-beta. 1,600 tested, 3% active. AID 720537, 2013. Potency, µM (series often up to 46.1 µM), for inactives: at the top dose activity, negative = inhibition, usual class: inhibitors; also: nearly all actives have a fitted effect of over 70% in size
* hit, by the source's call; ? = inconclusive; nt = not tested or not shown. In the library only some 3.6% were active in any assay of this set; here they are far more common. Calls follow the shape of the dose curve; as a rule, active = well fitted curve in the direction sought with a large enough effect; inconclusive = small, poorly fitted or top-dose-only effect, or another doubt; inactive = no such curve, though single readings can be large; an effect the other way counts as inactive or inconclusive. Potency is read from the fitted curve at half-maximal effect.

SMILES | Nrf2 block | A549 tox | Nrf2 ARE act | TGFb SMAD3 inh | HepG2 tox-1 | TGFb confirm | HepG2 tox-2 | TGFb CCL64 inh | TGFb COP inh
Oc1ccc(C[C@H]2CNC(=S)N2CC2CCCN2C[C@H](Cc2ccccc2)N2C[C@H](Cc3ccc(O)cc3)N(CC3CCCCCC3)C2=S)cc1 (some centres undefined) | ? | -8.0% | -2.7% | 10µM* | -81.6% | 20.6µM* | ? | 8.2µM* | 82.1%
Cc1ccc(S(=O)(=O)/N=C2\C=C(Nc3ccc(O)cc3)C(=O)c3ccccc32)cc1 | 18.4µM* | 16.4µM* | -3.8% | 1.26µM* | 3.16µM* | 1.3µM* | 2.31µM* | 5.17µM* | ?
Cc1cc(C)cc(NC(=O)CSc2nnc(NC(=O)C3CC3)s2)c1 | -6.8% | -7.6% | -1.0% | 5.5% | -7.0% | nt | nt | nt | nt
CCOC(=O)c1c(O)cc(C)[nH]c1=O | 0.0% | 0.0% | -0.2% | 3.5% | -4.2% | nt | nt | nt | nt
COc1ccc(C(=O)NNC(=O)Cc2coc3cc(OC)ccc23)cc1 | -12.4% | 0.0% | -0.5% | 13.3% | -11.9% | nt | nt | nt | nt
CCOC(=O)CSc1nc2cc(OCC)ccc2cc1C#N | 21.2% | -20.0% | 3.8% | ? | -21.8% | nt | nt | nt | nt
Cc1cc(Nc2ccccc2)nc(NCc2ccccc2)n1 | -17.7% | 19.1% | 2.0% | 10µM* | -55.2% | 3.7% | ? | 14.6µM* | 63.2%
Brc1c(C[n+]2ccccc2)nc2ccccn12 | -25.4% | 7.0% | -0.8% | 22.3% | -2.0% | nt | nt | nt | nt
CCn1ncc(Cl)c1C(=O)NC(=S)Nc1c(C)cc(C)cc1[N+](=O)[O-] | -11.3% | 1.2% | 0.3% | -25.9% | -7.7% | nt | nt | nt | nt
c1ccc2sc(C3CCN(Cc4nnnn4Cc4ccc5c(c4)OCO5)CC3)nc2c1 | ? | 1.7% | -0.2% | 14.1µM* | -28.9% | ? | -21.0% | 27.3% | -5.2%
O=c1c2cn[nH]c2nc(SCc2ccccc2F)n1-c1ccc(Br)cc1 | ? | -7.9% | 3.3% | 10µM* | 15.8µM* | ? | ? | ? | 77.4%
CCNC(=O)NC(=O)C(C)Sc1ncc(C(F)(F)F)cc1Cl (centres undefined) | -16.0% | 0.6% | -0.6% | 0.0% | -47.6% | nt | nt | nt | nt
